This is an account of results in PubChem BioAssay AID434947 (Broad Institute, 2010).

Among all 2,200 compounds or so, about 15 (0.7%) were called active. This excerpt belongs to a sample that is enriched for actives. A number with no mark means an inactive call.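 The calls were made as follows: active = fitted half-maximal concentration for loss of luminescence signal no more than a set limit of log units above the top tested concentration; inconclusive = flat fit with 30 to 70% signal loss, or invalid fit; inactive = half-maximal concentration above that set limit.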

This assay can be described thus: inhibitors of ADP-Glo detection reagents, dose response, artefact control for GSK3beta inhibitor project, biochemical, luminescence, cell-free, homogeneous (AID 434947).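 Also: kinase-free counter screen of ADP-Glo detection reagents for GSK3beta hits.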 Particulars: 5 uM ADP. (In general: ADP-Glo turns the ADP formed in a reaction into a luminescent signal.)
Broadly, the EC50 is the concentration at which the effect is half-maximal. In the case of `Cc1ccccc1-c1nc(CN2CCC(C(=O)N3CCN(c4ccccn4)CC3)CC2)c(C)o1`, the EC50 was over 30 µM.
With `COc1ccc(N(C(=O)c2ccncc2)S(=O)(=O)c2cccc([N+](=O)[O-])c2)cc1`, the EC50 was over 30 µM.
For `O=C(c1cccs1)c1coc2ccc(O)c(CN(CCO)CCO)c12`, the EC50 is over 30 µM.
In the case of `CN1CCN(C(=O)Cn2ncc3c([nH]c4ccccc43)c2=O)CC1` it was over 11 µM; in that of `COC(CNC(=O)CCc1c(C)nc2c(c(C)nn2-c2ccc(C)cc2)c1C)OC`, over 30 µM; in that of `CC(C)CCNc1nc(N)c([N+](=O)[O-])c(NCC2CCCO2)n1` (centres undefined), over 30 µM.
As for `CC1(C)CC(=O)C=C(Nc2ccc3c(c2)OCCO3)C1`, the EC50 was over 30 µM.
On to `Cc1ccc(-c2nn(-c3ccccc3)cc2/C=N/NS(=O)(=O)c2ccccc2)cc1`, for which the EC50 is over 30 µM.
With `COc1ccccc1/C=C1\C(=O)Nc2ccccc21`, the EC50 was over 30 µM.
Take `COc1ccc(C(=O)O/N=C(/C)c2cccs2)cc1`: the EC50 was 16.2 µM (active).
For the compound `CCCCn1nc(NC(=O)COC)c2cc3cc(OC)ccc3nc21`, the EC50 is over 30 µM.
As to `CCOC(=O)c1nnn(-c2nonc2N)c1CSc1ccc(C)cc1`, the EC50 was over 30 µM.
In the case of `O=C(CS(=O)(=O)c1ccccc1)Nc1ncc([N+](=O)[O-])s1`, the EC50 is over 30 µM.
Consider `CC(C(=O)NCc1ccco1)n1cc([N+](=O)[O-])cn1` (centres undefined), for which the EC50 is over 30 µM.
`CC(C)CCNc1nc(N)c([N+](=O)[O-])c(NC2CCCCC2)n1`: the EC50 is over 30 µM.
For `O=[N+]([O-])c1cc(/C=N/O)ccc1N1CCCC1`, the EC50 was over 30 µM.
Turning to `COc1cccc(N=Nc2c(N)[nH][nH]c2=O)c1`, the EC50 is over 30 µM.
In the case of `COCc1c(C(=O)Nc2ccc(Cl)cc2F)oc2ccccc12` it was over 30 µM.
Next, `O=C(NCC(c1ccco1)N1CCc2ccccc21)c1c(F)cccc1F` (centres undefined): over 30 µM; `CC(C)(C)C(=O)COC(=O)c1ccc(O)cc1`: over 30 µM; `CCOC(=O)c1cnc2c(C)cccc2c1Nc1ccc(N2CCOCC2)cc1`: over 30 µM.
For the compound `CSc1nc(NCCCN(C)C)c2c3c(sc2n1)CN(C)CC3`, the EC50 is over 30 µM.
For the compound `COc1ccc(/C=C2/Sc3ccc(C(=O)NCCN4CCCCCC4)cc3NC2=O)cc1`, the EC50 is over 30 µM.
As for `Cc1nn(-c2ccccn2)c2c1C(c1ccsc1)C1=C(CCCC1=O)N2` (centres undefined), the EC50 was over 30 µM.
For `COc1ccc(C(=O)c2ccsc2N)cc1`, the EC50 was over 30 µM.
Turning to `COc1cccc2cc(C(=O)CS(=O)(=O)c3ccc(C)cc3)c(=O)oc12`, the EC50 was over 30 µM.
Take `COc1ccc(Nc2ccccc2C(=O)O)cc1`: the EC50 was over 30 µM.
Turning to `O=c1c(O[C@@H]2O[C@H](CO)[C@@H](O)[C@H](O)[C@H]2O)c(-c2ccc(O)c(O)c2)oc2cc(O)cc(O)c12`, the EC50 was over 30 µM.
Next, `CC1CCN(Cc2c(C(=O)N/N=C/c3ccccc3O)nnn2-c2nonc2N)CC1`: over 30 µM.
Regarding `COc1ccc(-c2cc(C(F)(F)F)nc(SCCC(=O)N3CCOCC3)n2)cc1`, the EC50 was over 30 µM.
Regarding `Cc1ccc(C(=O)O/N=C\c2ccc(N3CCCCC3)c([N+](=O)[O-])c2)cc1`, the EC50 was over 30 µM.
As for `CCCCc1cc(=O)oc2cc(C)cc(OC(C)C(=O)O)c12` (centres undefined), the EC50 is over 30 µM.
`Cc1ccc(Sc2ccc(/C=N/O)cc2[N+](=O)[O-])cc1`: the EC50 is over 30 µM.
`CCSc1ccc2nnc(-c3cccs3)n2n1`: the EC50 was over 30 µM.
In the case of `CC(C)c1ccc(NC2=CC(=O)CC(C)(C)C2)cc1` it was over 30 µM; in that of `Cc1ccc(S(=O)(=O)NNC(=O)c2cccc(O)c2)cc1`, over 30 µM; in that of `Nc1nc(NCCCN2CCOCC2)nc(Nc2ccc(Cl)cc2)c1[N+](=O)[O-]`, over 30 µM.
Take `COc1cccc2cc(C(=O)OC(C)C(=O)c3ccc(C)cc3)c(=O)oc12` (centres undefined): the EC50 is over 30 µM.
Turning to `Cc1ccccc1-c1nnc(SCc2ccc(F)cc2)o1`, the EC50 is over 30 µM.
As to `Cc1ccc2c(C)c(C(=O)Nc3nnc(C)s3)oc2c1`, the EC50 was over 30 µM.
As for `COc1cccc(C(=O)NCC(=O)N/N=C(C)\C=C\c2ccccc2)c1`, the EC50 is over 30 µM.
`CC1(C)CC(=O)C=C(Nc2ccc(F)cc2)C1`: the EC50 was over 30 µM.
With `COc1ccc(-c2nn(-c3ccccc3)cc2N)cc1`, the EC50 is over 30 µM.
For `NC(=O)c1ccc(Oc2ccc(Cl)c3ccccc23)c([N+](=O)[O-])c1`, the EC50 was over 30 µM.
In the case of `CCOC(=O)c1cnc2c(OC)cccc2c1N1CCN(c2ccc(OC)cc2)CC1` it was over 30 µM; in that of `O=C(O)COc1ccc(C(=O)c2ccccc2)cc1`, over 30 µM; in that of `Cc1cc(NC(=O)/C=C/c2cccc(F)c2)n(-c2nc3ccccc3[nH]2)n1`, over 30 µM.
In the case of `CCn1c(/C=C/N(C(C)=O)c2ccccc2)[n+](CC)c2ccc(Cl)cc21` it was over 30 µM; in that of `COc1ccc(-c2nn(-c3ccccc3)cc2/C=N/O)cc1OC`, over 30 µM.
On to `O=C1CC(c2ccc(O)c(O)c2)Oc2cc(O)cc(O)c21` (centres undefined), for which the EC50 was over 30 µM.
As to `CCn1c(SCC(=O)Nc2ccc(Cl)cc2)nnc1C1CC1`, the EC50 was over 30 µM.
For the compound `O=C(CCc1ccccc1)Nc1ccc2c(c1)OCCO2`, the EC50 is over 30 µM.
As to `CCOC(=O)COC(=O)c1ccc(O)cc1`, the EC50 was over 30 µM.
As to `O=C(Nc1cc(-c2ccccc2)[nH]n1)c1ccccc1`, the EC50 is over 30 µM.
On to `COc1ccc(-c2nn(-c3ccccc3)cc2CO)cc1OC`, for which the EC50 was over 30 µM.
For `COc1ccc(Cl)cc1NC(=O)CS(=O)(=O)c1cccc2nsnc12`, the EC50 was over 30 µM.
With `COc1cc(C(c2nnnn2C(C)(C)C)N2CCN(c3nc4ccccc4s3)CC2)ccc1O` (centres undefined), the EC50 was over 30 µM.
Regarding `COc1ccc2nc(Cl)cc(Cl)c2c1`, the EC50 was over 30 µM.
`COc1ccc(C(=O)OCCc2ccc(O)cc2)cc1`: the EC50 was over 30 µM.
